Reference: ChEMBL document CHEMBL3988442, “University of Dundee, Small-Polar-MMV Screening Library” (2021)
Out of some 48,000 compounds screened, about 13,000 (27%) showed an effect of 50% or more. The list shows a part of the results.

System: Wolbachia pipientis
Test: Anti-Wolbachia Cell-Based Screen
Assay type: functional
Design: scale not given: in the data most compounds retested in dose-response had high values
Conditions: 5 µM

Row | Structure (SMILES) | Percent Effect [%]
1 | Cc1ccc(C(=O)N2CCC3(CCC(=O)N(CC(N)=O)C3)CC2)c(O)c1 | -8.417
2 | CC(C)(C)c1noc(CNc2ccccc2N2CCC(O)CC2)n1 | -3.978
3 | N#Cc1cccc(C(=O)N2CC[C@H]3[C@H]2CCN3CC2CCOCC2)c1.O=C(O)C(F)(F)F | -18.46
4 | Cn1nc(C#N)c2c1CN(C(=O)c1ccco1)CCC2 | -2.9
5 | Cc1cccc2c1nc(CCO)n2-c1ccc(C(=O)N2CCOCC2)o1 | -4.594
6 | CN(C(=O)c1ccc(Cl)cc1)C1CCN(c2ccccn2)CC1 | 98.58
7 | Cc1cccnc1NC(=O)NC(C)Cn1cccn1 (stereo unspecified) | 2.456
8 | Cc1ccc(C(=O)N(C)Cc2csc(C)n2)c(=O)[nH]1 | 127.5
9 | CN(C)C(=O)CN1CCOCC2(CCN(CC3CCOC3)CC2)C1.O=C(O)C(F)(F)F.O=C(O)C(F)(F)F (stereo unspecified) | -17.88
10 | Cn1nc(C(=O)NCc2cccc(Cn3ccnc3)c2)ccc1=O | -21.54
11 | N#CCSCCCN1CCC(C(=O)N2CCCCCC2)CC1 | 2.389
12 | O=C(c1sccc1C1CC1)N1CCN(Cc2cscn2)CC1 | 132.1
13 | COCCn1ccc(NC(=O)Nc2ccccc2)n1 | 3.766
14 | CCCn1ncc(C(=O)N(Cc2cccnc2)C[C@@H]2CCC(=O)N2)c1C | -6.874
15 | CC(C)CC(=O)N1CCCn2cnc(CN3CCCC3=O)c2C1 | 1.077
16 | CNc1cccc(C2CCCN(C(=O)Cc3ccccc3)C2)n1 (stereo unspecified) | 110.2
17 | Cc1nc(N2CCOCC2)nc2c1CCN(c1nccs1)CC2 | 1.797
18 | CCc1c(C)nc2cc(C3CCN(Cc4ccncc4C)C3)nn2c1O (stereo unspecified) | 81.51
19 | CCc1cnc(C)nc1NCCN1CCOCC1 | -2.451
20 | O=C(CC1CC1)N[C@@H]1CN(Cc2nccs2)C[C@@H]2CCCO[C@@H]21 | -7.838
21 | Cc1ccc(CN2CCC3(CCCN(C(=O)N(C)C)C3)C2)cc1 (stereo unspecified) | -1.979
22 | COc1cc(CN2C[C@H](OC)[C@]3(CCCO3)C2)ccc1F | 93.9
23 | CN(C)C(=O)[C@@H]1CCO[C@@H]2CCN(Cc3ccccc3)C[C@@H]21.O=C(O)C(F)(F)F | -6.959
24 | CC(C)N(C)[C@@H]1CCN(C(=O)c2ccc[nH]2)[C@H]1Cc1cnn(C)c1 | -2.599

Row | Structure (SMILES) | Percent Effect [%]
25 | CCS(=O)(=O)N1CCc2ccc(NC(=O)Nc3ccc(F)cc3F)cc21 | 3.435
26 | CCn1ncc(CN2CCN(C(=O)Cn3cc(Br)c(C)n3)CC2)c1C | 124.7
27 | CC(NS(C)(=O)=O)C(=O)Nc1ccc2oc(C3CC3)nc2c1 (stereo unspecified) | -12.46
28 | Cc1cccn2c(CNC(C)CCc3ccc(O)cc3)cnc12 (stereo unspecified) | -2.833
29 | NC(=O)C1CCN(C(=O)CCCc2ccc(Cl)c(Cl)c2)CC1 | -6.164
30 | Cc1nc(C(C)C)sc1CNC(=O)CCCN1CCCCC1 | -2.668
31 | CCCNC(=O)COc1cccc(-c2nc(C(C)C)no2)c1 | 120.4
32 | Cc1cc(F)ccc1CN1CCC(O)(CN2CCCCC2)C1 (stereo unspecified) | -5.371
33 | COc1ncnc2c1CCN(C(=O)NCc1cccc(F)c1)CC2 | -12.16
34 | CNC(=O)N1CCC2(CC1)CNc1ccc(F)cc12.Cl | 2.564
35 | COc1cc(N2CCC3(CCCN(C(=O)c4cccnc4)C3)C2)ncn1.O=C(O)C(F)(F)F (stereo unspecified) | -28.04
36 | CN1[C@@H](C(=O)NCC2CC2)C[C@@H]2CN(Cc3ccsc3)C[C@@H]21.O=C(O)C(F)(F)F.O=C(O)C(F)(F)F | 95.65
37 | CN(C)S(=O)(=O)N1CCC(Oc2cccnn2)CC1 | 154.7
38 | CC(C)NC(=O)N1CCC(n2ccc(C(F)(F)F)n2)CC1 | -15.91
39 | O=S1(=O)COCCN1Cc1ccc(F)cc1Cl | 116.6
40 | O=C(CO)N1CCC(F)(F)C2(CCN(c3ccccc3)C2)C1.O=C(O)C(F)(F)F (stereo unspecified) | 5.936
41 | CN(Cc1ccon1)C(=O)C1CC(=O)N(Cc2ccncc2)C1 (stereo unspecified) | 7.553
42 | CCOCc1nc2c(c(NCCNC(C)=O)n1)CCN(C(C)=O)CC2 | 14.8
43 | CN(C)C(=O)CCC(=O)NCc1cccnc1-n1cnc2ccccc21 | -4.725
44 | Cc1nn(C)c(C)c1C1COCCN1C(=O)CC(C)(C)C (stereo unspecified) | -9.995
45 | CNC(=O)[C@H]1CC[C@@H]2[C@@H](CCN2C(=O)N(C)C)O1 | -9.576
46 | Cc1ccc2c(c1)nc1n2[C@@H](CNC(=O)c2cncnc2)COC1 | -17.88
47 | Cc1c(F)cc(C(=O)O)cc1S(=O)(=O)Nc1ccc2c(c1)OCCO2 | -12.89
48 | c1cnnc(N2CCCC2CNCc2ccsc2)c1 (stereo unspecified) | -3.279

Row | Structure (SMILES) | Percent Effect [%]
49 | CN(C)C(=O)NCc1cc2n(n1)CCCN(CC1CCCNC1)C2 (stereo unspecified) | -1.604
50 | CC(C)CCC(=O)NCC(=O)N1CCCCCC1c1ccco1 (stereo unspecified) | 14.42
51 | Cc1ccsc1[C@@H]1CCN(C(=O)Cn2cc3ccccc3n2)C[C@H]1O | -6.576
52 | CCC[C@@H]1CN(C(=O)CCc2ccco2)C[C@H]1NS(C)(=O)=O | -2.62
53 | O=C1NCC2(CCN(C(=O)c3ccc4c(c3)CCCO4)CC2)O1 | 9.067
54 | Oc1nc(-c2cnccn2)nc2c1CCN(Cc1ccccn1)C2 | 89.8
55 | CCC(CO)N(Cc1cccc(-n2cccn2)c1)Cc1ccccn1 (stereo unspecified) | -1.98
56 | O=C(CC1CCCC1)N1CCN2C[C@@H](CO)[C@H](c3ccccc3)[C@H]2C1 | 76.76
57 | Cc1cccnc1[C@H](C)NC(=O)Cc1cc2c(cc1Cl)OCCO2 | 3.322
58 | COc1cc(-c2nccn2C(C)CCn2cccn2)cc2c1OCO2 (stereo unspecified) | -13.68
59 | CC(C)n1cnnc1CNC(=O)CCCOc1ccccc1Cl | -21.75
60 | CN(C)C(=O)[C@H]1CC[C@@H]2[C@@H](CCN2C(=O)N(C)C)O1 | -14.11
61 | O=C(CCc1nccs1)N1CCN(c2ncccn2)CC1 | -7.196
62 | O=C(NC[C@@H]1CCCO1)c1cc(Br)cnc1N1CCCCC1 | 112.6
63 | COCC(=O)NCc1nn(CCN2CCCC2)c(=O)c2ccccc12 | 112.1
64 | COc1cc2c(cc1CNCc1cccnc1-n1cccn1)OC(C)C2.Cl (stereo unspecified) | 12.76
65 | COC(=O)C(NC(=O)C1CCCC1)c1cc(F)ccc1F (stereo unspecified) | 111.2
66 | O=C(CN1CC(n2cccn2)C1)NCCC1=CCCCC1 | 104.9
67 | CCCn1nc(C)c(CNC(=O)C2COc3ccc(OC)cc3C2)c1C (stereo unspecified) | -13.51
68 | O=C1CC[C@@H](C(=O)N2CCC(Cn3cc(C4CCCCC4)nn3)CC2)N1 | -19.31
69 | Cc1nc(CN2CCCC(N(C)CCc3cccs3)C2)no1 (stereo unspecified) | 6.086
70 | CN(C)S(=O)(=O)N1CCCC(c2nccn2Cc2cccnc2)C1 (stereo unspecified) | -1.241
71 | CN(C)CCN1C[C@@H]2CN(C(=O)c3ccsc3)C[C@@H]2C1=O.O=C(O)C(F)(F)F | -6.945
